# In PubChem BioAssay AID434964 (The Scripps Research Institute Molecular Screening Center, 2010):
# The list shows a part of the results. Values without a mark were called inactive. Active and inactive are the calls of the source.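 The calls were made as follows: active = average activation exceeds primary screen hit cutoff (cut at about 21% in these data); inactive = the rest.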
# Target: Vasopressin V1a receptor (Homo sapiens) (UniProt P37288)
# Experiment: V1a receptor agonists, calcium signal, confirmation, Fluo-8 calcium fluorescence, CHO-V1R cells (AID 434964);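 also: peak over basal fluorescence ratio during a 100 s FLIPR read; 0% = DMSO only wells and 100% = 3 nM vasopressin wells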
# Settings: agonist, at 3 µM, hits give high values
# Sequence of Vasopressin V1a receptor (Homo sapiens) (P37288 whole entry, looked up): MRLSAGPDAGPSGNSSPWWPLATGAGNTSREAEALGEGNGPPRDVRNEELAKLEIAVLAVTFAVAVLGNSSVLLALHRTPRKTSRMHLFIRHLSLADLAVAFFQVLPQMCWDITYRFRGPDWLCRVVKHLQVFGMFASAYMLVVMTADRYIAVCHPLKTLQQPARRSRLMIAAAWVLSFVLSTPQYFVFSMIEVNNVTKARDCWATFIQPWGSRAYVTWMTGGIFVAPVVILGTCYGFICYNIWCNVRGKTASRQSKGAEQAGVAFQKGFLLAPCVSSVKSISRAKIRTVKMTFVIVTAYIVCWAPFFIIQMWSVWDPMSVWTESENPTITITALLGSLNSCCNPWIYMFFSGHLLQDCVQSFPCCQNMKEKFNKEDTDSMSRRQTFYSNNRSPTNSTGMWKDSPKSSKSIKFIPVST
row,Structure (SMILES),activation
1,CCN(CC)c1ccc2cc(C(N)=O)/c(=N\NC(=O)c3ccncc3)oc2c1,21.7% (active)
2,Fc1cccc(Cl)c1COc1ccc(-c2nnco2)cc1,2.1%
3,O=C(CN1CCN(c2cccc(Cl)c2)CC1)Nc1ccc(S(=O)(=O)N2CCOCC2)cc1,3.06%
4,CC1(C)S[C@@H]2[C@H](N=CN3CCCCCC3)C(=O)N2[C@H]1C(=O)O,0.2%
5,O=C(c1ccccc1)c1ccc(OCC(O)CN2CCCC2)cc1 (stereo not drawn),-0.08%
6,O=c1c2cc(Br)ccc2nc(-c2cccc(Cl)c2)n1O,31.8% (active)
7,CCN(CC)c1ccc(/C=N/NC(=O)c2cnccn2)c(O)c1,10.5%
8,Cc1cc(C)c(/C=C2\C(=O)Nc3ccccc32)[nH]1,40.5% (active)
